Laboratory results: the supplement of paper PMC13380429

System: Vero E6 infected with SARS-CoV-2
Assay: inhibition of SARS-CoV-2 cytopathic effect; higher = more antiviral protection, active = above 15
Settings: 48 h

Measured: inhibition of SARS-CoV-2 cytopathic effect

CCN(CC)c1ccc(/C=N/NC(=O)c2ccc(O)cc2)cc1
inactive: 1 nM -0.79% | 8.33 nM 2.18% | 100 nM 0.82% | 833.33 nM -0.79% | 10000 nM 0.11%

Cc1cc2c(N3CCCC3)nc(N3CCCC3)nc2n1C
inactive: 1 nM 1.39% | 8.33 nM 5.02% | 100 nM 4.75% | 833.33 nM 3.21% | 10000 nM 3.47%

CC(=O)N1CCN(C)CC1 [1-acetyl-4-methylpiperazine]
inactive: 1 nM 4.74% | 8.33 nM 3.75% | 100 nM 3.95% | 833.33 nM 4.36% | 10000 nM -0.21%

CCCc1nc2c(C)cc(-c3nc4ccccc4n3C)cc2n1Cc1ccc(-c2ccccc2C(=O)O)cc1 [telmisartan]
inactive: 1 nM -1.56% | 8.33 nM -2.17% | 100 nM -4.81% | 833.33 nM 2.3% | 10000 nM 1.33%

CS(=O)(=O)Nc1ccc(Cc2noc(-c3ccc4[nH]cc(CCN)c4c3)n2)cc1
inactive: 1 nM -2.75% | 8.33 nM -0.95% | 100 nM -2.42% | 833.33 nM -1.18% | 10000 nM -1.18%

O=C(O)Cc1sc(-c2ccccc2)nc1-c1ccc(Cl)cc1 [fentiazac]
inactive: 1 nM -0.18% | 8.33 nM -2.64% | 100 nM -1.78% | 833.33 nM 0.61% | 10000 nM 1.91%

O=C(NCCNCC(O)COc1ccc(O)cc1)N1CCOCC1 (stereo not given) [xamoterol]
inactive: 1 nM -2.07% | 8.33 nM -0.88% | 100 nM -0.13% | 833.33 nM 0.01% | 10000 nM 3.26%

CC(=O)CC(c1ccccc1)c1c(O)c2ccccc2oc1=O (stereo not given) [warfarin]
inactive: 1 nM -10.1% | 8.33 nM -9.65% | 100 nM -9.92% | 833.33 nM -10.1% | 10000 nM -14.2%

CCCCOc1nc(N)c2c(n1)N(Cc1cccc(CN3CCCC3)c1)CC(=O)N2
inactive: 1 nM 0.32% | 8.33 nM 2.16% | 100 nM 0.03% | 833.33 nM 2.02% | 10000 nM 1.92%

CC(C)Oc1cccc(CC(=O)N2CCC[C@](CC[N+]34CCC(c5ccccc5)(CC3)CC4)(c3ccc(Cl)c(Cl)c3)C2)c1
inactive: 1 nM 1.67% | 8.33 nM 0.54% | 100 nM 0.54% | 833.33 nM 4.46% | 10000 nM 1.59%

CNC(=O)c1ccc2c(c1)S(=O)(=O)c1ccccc1C2=O
inactive: 1 nM 0.15% | 8.33 nM 0.66% | 100 nM 1.63% | 833.33 nM -1.32% | 10000 nM -0.42%

CS(=O)(=O)Nc1ccc(-c2coc3cc(OCc4cccc(C(=O)O)c4)ccc3c2=O)cc1
inactive: 1 nM -0.72% | 8.33 nM 1.73% | 100 nM -1.1% | 833.33 nM -0.83% | 10000 nM -0.08%

C[C@@H](N)[C@H]1CC[C@H](C(=O)Nc2ccncc2)CC1
inactive: 1 nM -2.16% | 8.33 nM -4.44% | 100 nM -2.01% | 833.33 nM 2.02% | 10000 nM -3.54%

CNC(=O)c1cc(COc2nnc(Nc3ccc(Cl)cc3)c3ccoc23)ccn1 [telatinib]
inactive: 1 nM 0.06% | 8.33 nM 2.23% | 100 nM -1.3% | 833.33 nM 0.04% | 10000 nM 0.53%

CC(C)(O)CC(=O)NCCn1ccc2ncnc(Nc3ccc(Oc4cccc(C(F)(F)F)c4)c(Cl)c3)c21
inactive: 1 nM 4.78% | 8.33 nM 7.81% | 100 nM 3.51% | 833.33 nM -7.39% | 10000 nM -14.1%

O=C(O)CCCc1ccc(N(CCCl)CCCl)cc1 [chlorambucil]
inactive: 1 nM -0.23% | 8.33 nM 0.88% | 100 nM -0.7% | 833.33 nM -1.67% | 10000 nM -0.16%

CC(C)CCN1c2nc(Nc3cc(F)c(O)c(F)c3)ncc2N(C)C(=O)[C@@H]1C
inactive: 1 nM -1.15% | 8.33 nM -2.75% | 100 nM -6.09% | 833.33 nM -0.02% | 10000 nM 8.71%

COCC1(CO)C(=O)C2CCN1CC2 (stereo not given)
inactive: 1 nM -1.69% | 8.33 nM -1.26% | 100 nM -0.44% | 833.33 nM -0.13% | 10000 nM 4.84%

CC(O)CN1CCN(CC(=O)[O-])CCN(CC(=O)[O-])CCN(CC(=O)[O-])CC1.[Gd+3] (stereo not given) [gadoteridol]
inactive: 1 nM 0.66% | 8.33 nM -0.76% | 100 nM 0.17% | 833.33 nM 0.32% | 10000 nM -3.99%

C=CC(=O)Nc1cccc(Nc2nc(Nc3ccc(OCCOC)cc3)ncc2F)c1
inactive: 1 nM -0.6% | 8.33 nM 2.81% | 100 nM 0.54% | 833.33 nM -6.55% | 10000 nM -11.3%

CCOC(=O)C1=C(C)NC(C)=C(C(=O)OC)C1c1cccc(Cl)c1Cl (stereo not given) [felodipine]
inactive: 1 nM 1.65% | 8.33 nM 3.36% | 100 nM 5.39% | 833.33 nM 4.84% | 10000 nM 1.57%

O=C(CN1CCN(C(=O)c2ccco2)CC1)Nc1cc(C(F)(F)F)ccc1Cl
inactive: 1 nM 0.23% | 8.33 nM -4.63% | 100 nM -0.17% | 833.33 nM 1.03% | 10000 nM 5.23%

FC(F)(F)c1cc(CO[C@H]2CCCN[C@H]2c2ccccc2)cc(C(F)(F)F)c1
inactive: 1 nM 0.32% | 8.33 nM -2.69% | 100 nM -5.07% | 833.33 nM -6.64%
active: 10000 nM 18.1%

CC(C)(C)c1ccc(S(=O)(=O)/C=C/C#N)cc1
inactive: 1 nM 2.15% | 8.33 nM 0.27% | 100 nM 0.24% | 833.33 nM 5.32% | 10000 nM -2.36%

O=c1c(O)c(-c2ccc(O)c(O)c2)oc2cc(O)ccc12 [fisetin]
inactive: 1 nM 0.55% | 8.33 nM -1.12% | 100 nM 0.7% | 833.33 nM -0.95% | 10000 nM -1.68%

O=C(Nc1ccccc1Br)N[C@@H]1CCN(c2ccc(C(F)(F)F)cn2)C1
inactive: 1 nM 3.02% | 8.33 nM 3.06% | 100 nM 1.72% | 833.33 nM 3.42% | 10000 nM 1.82%

c1ccc2c(c1)CN1CCCC1=N2 [desoxypeganine]
inactive: 1 nM -4.75% | 8.33 nM -3.18% | 100 nM -1.21% | 833.33 nM -2.32% | 10000 nM -1.54%

NC(=O)NCCC[C@H](N)C(=O)O [L-citrulline]
inactive: 1 nM 0.06% | 8.33 nM -1.99% | 100 nM 1.8% | 833.33 nM 2.58% | 10000 nM 1.61%

O=C(C1CCCCC1)N1CC(=O)N2CCc3ccccc3C2C1 (stereo not given) [praziquantel]
inactive: 1 nM -1.8% | 8.33 nM 0.08% | 100 nM 1.39% | 833.33 nM 2.67% | 10000 nM 0.6%

C[C@@H]1CC(=O)c2c(ccc3c2C(=O)c2cccc(O)c2C3=O)C1 [ochromycinone]
inactive: 1 nM -3.4% | 8.33 nM -1.61% | 100 nM -3.55% | 833.33 nM -1.87% | 10000 nM -3.84%

O=C(O)c1cn(-c2ccc(F)cc2)c2cc(N3CCNCC3)c(F)cc2c1=O [sarafloxacin]
inactive: 1 nM -2.73% | 8.33 nM -5.26% | 100 nM -3.5% | 833.33 nM -5.86% | 10000 nM -4.93%

COc1cc(C[C@@H]2NCCc3cc(O)c(O)cc32)cc(OC)c1OC [trimethoquinol]
inactive: 1 nM 0.9% | 8.33 nM 0.73% | 100 nM 1.88% | 833.33 nM 0.62% | 10000 nM -5.45%

CCN(CC)CCOCCOC(=O)C1(c2ccccc2)CCCC1 [carbetapentane]
inactive: 1 nM -0.34% | 8.33 nM 0.73% | 100 nM 1.1% | 833.33 nM 1.39% | 10000 nM 0.95%

COc1cc2nccc(Oc3ccc(NC(=O)NC4CC4)c(Cl)c3)c2cc1C(N)=O [lenvatinib]
inactive: 1 nM -1.78% | 8.33 nM -0.25% | 100 nM -0.32% | 833.33 nM -0.03% | 10000 nM 8.44%

Cc1c(O)cccc1C(=O)N[C@@H](CSc1ccccc1)[C@H](O)CN1C[C@H]2CCCC[C@H]2C[C@H]1C(=O)NC(C)(C)C [nelfinavir]
active: 10000 nM 43.2%
inactive: 1 nM -4.7% | 8.33 nM -3.72% | 100 nM -1.32% | 833.33 nM 3.72%

COc1ccccc1N1CCN(CCN(C(=O)C2CCCCC2)c2ccccn2)CC1
inactive: 1 nM -3.64% | 8.33 nM -4.61% | 100 nM -0.56% | 833.33 nM 3.47% | 10000 nM -0.29%

O=C(NC1CCNCC1)c1n[nH]cc1NC(=O)c1c(Cl)cccc1Cl
inactive: 1 nM -0.55% | 8.33 nM -2.6% | 100 nM -1.5% | 833.33 nM -1.53% | 10000 nM 2.5%

CC1(C)[C@@H](OC(=O)CCC(=O)O)CC[C@]2(C)[C@H]3C(=O)C=C4[C@@H]5C[C@@](C)(C(=O)O)CC[C@]5(C)CC[C@@]4(C)[C@]3(C)CC[C@@H]12
inactive: 1 nM 0.51% | 8.33 nM 0.66% | 100 nM 1.43% | 833.33 nM 1.74% | 10000 nM -1.29%

N=C(N)NCCCC[C@@H]1NC(=O)CCSSC[C@@H](C(N)=O)NC(=O)[C@@H]2CCCN2C(=O)[C@H](Cc2c[nH]c3ccccc23)NC(=O)[C@H](CC(=O)O)NC(=O)CNC1=O [eptifibatide]
inactive: 1 nM -0.98% | 8.33 nM 8.08% | 100 nM 3.25% | 833.33 nM 2.75% | 10000 nM -2.38%

O=C(O[C@@H]1Cc2c(O)cc(O)cc2O[C@@H]1c1cc(O)c(O)c(O)c1)c1cc(O)c(O)c(O)c1 [epigallocatechin-gallate-(-)]
inactive: 1 nM -3.81% | 8.33 nM 2.17% | 100 nM 0.79% | 833.33 nM 1.05% | 10000 nM 0.98%
